The record followed here is ChEMBL document CHEMBL4513216, “Probing the Open Global Health Chemical Diversity Library for Multistage-Active Starting Points for Next-Generation Antimalarials” (ACS Infect Dis, 2020).

Structures are written as SMILES. In all, about 69,000 compounds went through this assay and about 8,600 (12%) showed an effect of 50% or more. Shown is part of a subset that was picked to be rich in strong results.

For this experiment, the system named is Plasmodium berghei. Description: Screen against P. berghei liver stage (PbLuc), transformed with Luciferase, at 10uM. The class given is functional, HepG2. To be noted: tested at 10 uM.
In the case of `CCN1CCN(CC(C)(O)c2cccc(C(F)(F)F)c2)CC1` (configuration not stated), the INHIBITION was 20.1%.
Under `Cc1ncsc1C(=O)NCCc1cccs1` stands -25.667%; under `O=C1CNc2ncnc(N3CCN(Cc4ccccc4)CC3)c2N1`, 30%.
In the case of `COc1ccc2[nH]cc(-c3ccnc(NC4CCCC4)n3)c2c1`, the INHIBITION worked out at 90.1%.
Take `CCOc1ccc(N(C)S(=O)(=O)c2c[nH]c(C(C)C)n2)cc1`: the INHIBITION is recorded as 10.3%.
As for `CC(=O)N[C@@H]1CN(Cc2nc3ccccc3[nH]2)C[C@H]1c1ccc(C)o1`, the INHIBITION is reported as 39%.
On to `CCCn1ccnc1CN1CCCC(CC)(CO)C1` (configuration not stated), for which the INHIBITION is 0.348%.
In the case of `COCCN1CCC2(COCCN(C(=O)Cc3cccs3)C2)C1` (configuration not stated) it was -58.7%; in that of `COc1ccccc1Oc1ncccc1CNC(=O)C(C)N1CCCC1` (configuration not stated), 21.7%.
Under `O=C(CN1CCOC(CNc2cccnn2)C1)NCc1cccs1` (configuration not stated) stands 36.55%.
On to `Cc1cccc(N2CC3(CCN(C(=O)NC(C)C)C3)CC2=O)c1` (configuration not stated), for which the INHIBITION is recorded as 14.6%.
In the case of `O=C(C1CCCC1)N1CC2(CCN(C3COC3)CC2)Cc2ccccc21` it was 53.2%; in that of `CS(=O)(=O)NCCC(=O)Nc1cnn(-c2ccccc2Cl)c1`, 7.08%; in that of `CN(Cc1nnnn1C1CC1)CC1COc2ccccc2O1` (configuration not stated), 17.5%.
Under `CS(=O)(=O)NCC1CCCN(C(=O)c2cc3ccccc3o2)C1` (configuration not stated) stands 57.8%; under `O=C1NCCCCC1SCc1coc(-c2cccc(F)c2)n1` (configuration not stated), -16.1%.
On to `Cc1cnn(CC2CCCN2c2ncnc3ccccc23)c1` (configuration not stated), for which the INHIBITION amounted to 75.9%.
Under `Cc1nn(C)c(C)c1NC(=O)c1cccc(CN2C[C@H]3CC[C@@H](C2)N3)c1` stands 16%; under `COCCN1CCO[C@@H]2CN(Cc3ccc(C)o3)C[C@@H]2C1`, -0.554%; under `CCCC1CCCN(Cc2csc(-c3ncccn3)n2)CC1` (configuration not stated), 91.7%.
In the case of `CCOc1ccnc(N2CCN(C(=O)CCc3ccncc3)CC2)n1` it was -17%; in that of `COc1ccc(-c2noc(C(CC(C)C)N3CCCCC3=O)n2)cn1` (configuration not stated), 51.7%.
Turning to `CCn1c(CC2CCN(S(=O)(=O)c3cccc(C)c3)CC2)nn(C)c1=O`, the INHIBITION is 37.4%.
Consider `CC(NC(=O)NCCc1cnn(C)c1)c1ccc(Cl)s1` (configuration not stated), for which the INHIBITION is reported as 68%.
`CCc1cc(NCc2ccc(-n3cncn3)c(C)c2)n(C)n1`: the INHIBITION was found to be 79.5%.
`COCC(=O)N1CC[C@H]2C[C@H](C)O[C@@H]2C1`: the INHIBITION was found to be 38.1%.
With `COCCN(Cc1nc2c(cnn2C)c(=O)[nH]1)C(C)COC` (configuration not stated), the INHIBITION worked out at -7.35%.
Under `CCCn1cc(NC(=O)c2ccc(NC(=O)NC3CC3)cc2)ccc1=O` stands -13.4%; under `CCC1=NC(SCC(=O)c2ccc(Cl)cc2)c2cc(CC)sc2N1` (configuration not stated), 30%; under `Cc1nnc(NC(=O)CN2CCOC(Cn3cccn3)C2)s1` (configuration not stated), 17.4%.
Under `OCc1cc2ccccc2nc1NCC1CC1` stands 59.1%; under `CCn1cc(CN2CCCN(C(=O)c3ccc(C)o3)CC2)cn1`, 31.3%.
Under `CN1CCN(CCOc2ccc(NC(=O)c3ccoc3)cc2)CC1` stands -6.99%; under `COc1cc2ncn(Cc3ncc[nH]3)c(=O)c2cc1OC`, 64.1%; under `CCCS(=O)(=O)N1C[C@@H](Oc2ccccn2)[C@H]2OCCC[C@H]21`, -21.1%.
As to `Cc1nnn2c1COCC(CNCc1nccs1)C2` (configuration not stated), the INHIBITION was -27.6%.
On to `N#Cc1cc(NC(=O)c2cc[nH]n2)ccc1N1CCC(O)CC1`, for which the INHIBITION is 9.65%.
